Experimental data taken from PMC4552634, “A New Set of Chemical Starting Points with Plasmodium falciparum Transmission-Blocking Potential for Antimalarial Drug Discovery” (PLoS ONE, 2015).
In all, about 13,000 compounds went through this assay and about 3,200 (25%) showed an effect of 50% or more. Some of the results follow.

system: P. falciparum stage V gametocytes; parameters: BacTiter-Glo ATP luminescence viability of purified stage V gametocytes in 384-well plates, per cent inhibition versus DMSO; conditions: 48 h, 5 µM; inhibitor

**Q.** `COc1cc(NC(=O)c2cccs2)c(OC)cc1NC(=O)Nc1cccc(Cl)c1` [TCMDC-123531] was tested. Which “% Inhibition” value did it give?
**A.** Its value is -32.35%.

**Q.** Which “% Inhibition” value does the source give for `COc1ccccc1NC(=O)OC(COc1ccc(N)cc1)CN1CC=C(c2ccccc2)CC1` (stereo not shown) [TCMDC-136486] here?
**A.** The value was 60.38%.

**Q.** Which “% Inhibition” value does the source give for `CCCC(C)NC(=O)/C=C/c1ccccc1-c1cccc(OC)c1` (stereo not shown) [TCMDC-136229] here?
**A.** Its value is -11.68%.

**Q.** `O=C(Nc1cccc(C(F)(F)F)c1)c1ccc(S(=O)(=O)NCC2CCCN(CC3CCCCC3)C2)cc1` (stereo not shown) [TCMDC-132777] was tested. Which “% Inhibition” value did it give?
**A.** Its value is 92.44%.

**Q.** How did the “% Inhibition” value turn out when `Cc1c(CNCCCNc2cc(=O)c3ccccc3[nH]2)sc(C(F)F)c1Br` [TCMDC-141322] was run?
**A.** Its value is -67.17%.

**Q.** Which “% Inhibition” value does the source give for `c1cncc(Oc2ccc(Nc3ccnc4cc(-c5cccc(CN6CCOCC6)c5)ccc34)cc2)c1` [TCMDC-138490] here?
**A.** The value was -4.813%.

**Q.** For `O=C(Nc1ccc2c(c1)CCC2)c1nc(N2CCN(c3ccncc3)CC2)ccc1Cl` [TCMDC-135105], which “% Inhibition” value is on record?
**A.** The value was 30.18%.

**Q.** `CCC[C@@H]([C@@H](CC1CCCCC1)C(=O)N[C@H](C(=O)Nc1nccs1)[C@@H](C)OCc1ccccc1)N(O)C=O` [TCMDC-138051] was tested. Which “% Inhibition” value did it give?
**A.** The value was -19.92%.

**Q.** How did the “% Inhibition” value turn out when `CCNc1cc(C(=O)N[C@@H](Cc2ccccc2Cl)[C@H](O)CNC(C)CCCC(C)C)cc(N2CCCCS2(=O)=O)c1` (stereo partly shown) [TCMDC-135224] was run?
**A.** The value was 92.78%.

**Q.** For `Cc1ccc2nc(C)n(C3CCN(C(=O)Cc4ccc(F)c(F)c4)CC3)c2c1` [TCMDC-124793], which “% Inhibition” value is on record?
**A.** Its value is 84.63%.

**Q.** How did the “% Inhibition” value turn out when `CC(C)Cn1c(Sc2ccc(C#N)c([N+](=O)[O-])c2)nnc1-c1ccccc1` [TCMDC-141918] was run?
**A.** The value was 17.88%.

**Q.** With `CN(c1cc(NC(=O)c2ccc(F)cc2)ccn1)C1CCN(Cc2cccc(C#N)c2)CC1` [TCMDC-134975] as the compound, how does the “% Inhibition” value read?
**A.** The value was 15.95%.

**Q.** `Fc1ccccc1COc1ccc(Nc2ncnc3ccc(-c4nnc(C(F)(F)F)o4)cc23)cc1Cl` [TCMDC-138161] was tested. Which “% Inhibition” value did it give?
**A.** Its value is 24.13%.

**Q.** `Cc1cc2c(NC(=O)NC3CCN(CCc4ccccc4Cl)CC3)cccc2cn1` [TCMDC-141800] was tested. Which “% Inhibition” value did it give?
**A.** Its value is -1.237%.

**Q.** With `CCCCCCCCN1CCN(CCCCCCNc2c3ccccc3nc3ccccc23)CC1` [TCMDC-138015] as the compound, how does the “% Inhibition” value read?
**A.** The value was 122.1%.

**Q.** For `O=C(/C=C/c1ccc(Cl)c(Cl)c1)NCCCCCN1CCC(NC(=O)Nc2cccc(C(F)(F)F)c2)CC1` [TCMDC-135724], which “% Inhibition” value is on record?
**A.** Its value is -61.55%.

**Q.** Which “% Inhibition” value does the source give for `CC(C)n1ncc2c(C(=O)N3CCCc4ccccc43)cc(-c3ccccc3)nc21` [TCMDC-125456] here?
**A.** The value was 70.11%.

**Q.** How did the “% Inhibition” value turn out when `Cc1cc(C)n(Cc2ccc(C(=O)NCC3CCCCC3)cc2)n1` [TCMDC-141404] was run?
**A.** The value was -4.003%.

**Q.** `O=C(NCCc1ccc(Cl)c(Cl)c1)c1ccc(CNC(=O)c2ccc(O)c(-c3ccc(Cl)c(Cl)c3)c2)cc1` [TCMDC-140872] was tested. Which “% Inhibition” value did it give?
**A.** The value was 8.428%.

**Q.** Which “% Inhibition” value does the source give for `CC(C)(C)c1ccccc1OC(=O)c1ccccc1` [TCMDC-123936] here?
**A.** The value was -15.9%.

**Q.** How did the “% Inhibition” value turn out when `NC(N)=Nc1nc(-c2cccc(NC(=O)NCc3ccc(OC(F)(F)F)cc3)c2)cs1` [TCMDC-139556] was run?
**A.** Its value is 86.49%.

**Q.** `NS(=O)(=O)c1cccc(Nc2nccc(-c3cnn4ncccc34)n2)c1` [TCMDC-138919] was tested. Which “% Inhibition” value did it give?
**A.** Its value is -22.3%.

**Q.** How did the “% Inhibition” value turn out when `NC(=O)c1ccsc1NC(=O)CNC(c1ccccc1)c1ccccc1` [TCMDC-125458] was run?
**A.** The value was 2.042%.

**Q.** With `CCc1nn2c(Nc3ccncc3)cc(C)nc2c1-c1ccccc1` [TCMDC-124917] as the compound, how does the “% Inhibition” value read?
**A.** Its value is 106.8%.

**Q.** `CN1CC=C(c2c[nH]c3ccc(Br)cc23)CC1` [TCMDC-139098] was tested. Which “% Inhibition” value did it give?
**A.** Its value is -11.28%.

**Q.** `CN1CC=C(c2csc3ccc(NC(=O)Nc4ccc(-c5ccncc5)c(Cl)c4)cc23)CC1` [TCMDC-139226] was tested. Which “% Inhibition” value did it give?
**A.** The value was -3.853%.

**Q.** For `c1ccc(COc2ccccc2COc2ccccc2-c2ccc3cccnc3n2)cc1` [TCMDC-136713], which “% Inhibition” value is on record?
**A.** The value was 16.91%.

**Q.** `Cc1[nH]c(C)c(-c2ccc(Oc3ccc(C(F)(F)F)cc3)cc2)c(=O)c1Br` [TCMDC-137406] was tested. Which “% Inhibition” value did it give?
**A.** Its value is 68.39%.

**Q.** How did the “% Inhibition” value turn out when `CC(C)CCn1c(Sc2ccc([N+](=O)[O-])cc2C(F)(F)F)nnc1-c1ccccc1Cl` [TCMDC-135484] was run?
**A.** The value was 10.18%.

**Q.** How did the “% Inhibition” value turn out when `Cn1nccc1C(=O)NCCNCc1ccc(-c2cccc(-c3nc4cc(F)ccc4[nH]3)c2)cc1.O=C(O)C(F)(F)F` [TCMDC-133016] was run?
**A.** The value was -24.65%.

**Q.** How did the “% Inhibition” value turn out when `CCc1cn2c3c(cc(C(=O)N[C@@H](Cc4ccccc4)[C@H](O)CNC4CCOCC4)cc13)N(CC(F)(F)F)S(=O)(=O)CC2` [TCMDC-135652] was run?
**A.** Its value is 61.24%.

**Q.** For `CN(C)CCNCc1ccc(-c2ccc3c(Nc4ccc(F)cc4Cl)ccnc3c2)o1` [TCMDC-138449], which “% Inhibition” value is on record?
**A.** The value was 71.06%.

**Q.** With `COc1ccc(C23Oc4cc(OC)cc(OC)c4C2(O)C2(CC3c3ccccc3)SCCCS2)cc1` (stereo not shown) [TCMDC-132098] as the compound, how does the “% Inhibition” value read?
**A.** Its value is 11.15%.

**Q.** With `CC[C@H]1CN2CC[C@H]1C[C@H]2[C@H](O)c1cc(-c2ccc(SC)cc2)nc2ccc(OC)cc12` [TCMDC-141196] as the compound, how does the “% Inhibition” value read?
**A.** The value was 82.69%.

**Q.** With `O=C(Nc1cccc(-c2csc(-c3nc4ccccc4[nH]3)c2)c1)c1ccncc1` [TCMDC-132402] as the compound, how does the “% Inhibition” value read?
**A.** The value was 13.78%.

**Q.** With `c1cc(CNCCN2CCNCC2)cc(-c2ccc(-c3nc4ccccc4[nH]3)cc2)c1` [TCMDC-132861] as the compound, how does the “% Inhibition” value read?
**A.** The value was 85.05%.

**Q.** For `Cc1cc(O)cc2c(C3CCN(CC4CCC(NC(=O)/C=C/c5ccccc5Cl)CC4)CC3)c[nH]c12` (stereo not drawn) [TCMDC-139924], which “% Inhibition” value is on record?
**A.** The value was -46.01%.

**Q.** `Nc1c(Cl)cc(C(O)CNCCCCCOCCCc2ccc3ncccc3c2)cc1Cl` (stereo not drawn) [TCMDC-132087] was tested. Which “% Inhibition” value did it give?
**A.** The value was 57.03%.

**Q.** For `Cc1cccc2[nH]c(-c3cccc(-c4cccc(NC(=O)c5ccc(C(N)=O)cc5)c4)c3)nc12` [TCMDC-132192], which “% Inhibition” value is on record?
**A.** Its value is -7.489%.

**Q.** With `N#Cc1ccc(-c2cnc3ccc(NCc4ccc(S(N)(=O)=O)cc4)nn23)cc1` [TCMDC-124515] as the compound, how does the “% Inhibition” value read?
**A.** The value was 21.95%.

**Q.** `COc1ccc(CNC(=O)c2cnc3c(O)cccc3c2Nc2cccc(NC(=O)c3ccc(Cl)c([N+](=O)[O-])c3)c2)cc1.O=C(O)C(F)(F)F` [TCMDC-139609] was tested. Which “% Inhibition” value did it give?
**A.** The value was 35.62%.

**Q.** For `Cc1ccc2nc3c(cc(C(=O)NCc4ccccc4)c(=N)n3CCCn3ccnc3)c(=O)n2c1` [TCMDC-124377], which “% Inhibition” value is on record?
**A.** The value was 6.883%.

**Q.** Which “% Inhibition” value does the source give for `Brc1ccsc1-c1nc(NCCC(c2ccccc2)c2ccccc2)no1` [TCMDC-134185] here?
**A.** Its value is 1.138%.

**Q.** How did the “% Inhibition” value turn out when `CN(C)CCCNc1ncnc2c1[nH]c1ccc(Br)cc12` [TCMDC-124583] was run?
**A.** Its value is -18.04%.

**Q.** With `Cc1cccc2[nH]c(-c3cccc(-c4ccc(NC(=O)CCc5cnc[nH]5)cc4)c3)nc12` [TCMDC-132159] as the compound, how does the “% Inhibition” value read?
**A.** Its value is -12.17%.

**Q.** `Fc1ccc2nc(-c3ccc(-c4cccc(CN5CCN(c6ccncc6)CC5)c4)cc3)[nH]c2c1` [TCMDC-133822] was tested. Which “% Inhibition” value did it give?
**A.** Its value is -6.554%.
